In one experiment the target is T1, Tyrosyl-tRNA synthetase, putative (Trypanosoma cruzi (strain CL Brener)) (UniProt Q4DSP6).
T1 sequence (whole entry): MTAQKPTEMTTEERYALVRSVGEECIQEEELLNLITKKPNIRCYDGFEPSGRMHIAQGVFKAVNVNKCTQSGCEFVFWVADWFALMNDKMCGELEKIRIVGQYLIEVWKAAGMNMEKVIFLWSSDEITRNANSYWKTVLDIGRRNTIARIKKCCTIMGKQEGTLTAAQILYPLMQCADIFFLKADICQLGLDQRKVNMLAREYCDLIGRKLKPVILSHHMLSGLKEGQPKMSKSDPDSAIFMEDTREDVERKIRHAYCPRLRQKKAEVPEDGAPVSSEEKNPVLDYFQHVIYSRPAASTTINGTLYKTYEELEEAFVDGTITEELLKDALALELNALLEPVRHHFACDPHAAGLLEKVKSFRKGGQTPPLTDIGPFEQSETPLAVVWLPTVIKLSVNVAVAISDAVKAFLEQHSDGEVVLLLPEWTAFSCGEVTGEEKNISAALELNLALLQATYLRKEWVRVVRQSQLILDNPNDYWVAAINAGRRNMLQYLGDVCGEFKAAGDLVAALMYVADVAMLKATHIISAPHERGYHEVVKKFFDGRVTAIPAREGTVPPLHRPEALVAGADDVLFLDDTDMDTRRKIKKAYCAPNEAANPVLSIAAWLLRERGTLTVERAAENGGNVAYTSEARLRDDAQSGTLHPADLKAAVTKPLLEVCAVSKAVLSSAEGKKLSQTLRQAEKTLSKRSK
Kind of experiment: Trypanosoma cruzi tyrosyl tRNA synthetase (TcYRS) SOP. The settings on record: 30 µM. The arrangement: scale not given: direction of the effect not stated beside the values. The class given is functional.
In the case of `Cc1cccc(CCC(=O)N2CCOCC2c2c(C)n[nH]c2C)c1` (stereo not drawn), the Percent Effect was -7.5%. `COc1ccc(NC(=O)c2ccc[nH]2)c(N2CCN(C(C)=O)CC2)n1`: the Percent Effect was determined as 13.4%. On to `CS(=O)(=O)NCC1CCCN(C(=O)Nc2ccccc2Cl)C1` (stereo not drawn), for which the Percent Effect was found to be 18.2%. On the same count and under the same terms, the result for `O=c1cc2c(nn1CN1CCOCC1)CCC2` reads 15.4%; that for `CN(C)C(CNC(=O)c1cccc(-n2cnnn2)c1)c1ccccc1Cl` (stereo not drawn), 10%. On to `COc1cccc2c1ccn2CCNC(=O)C(C)C`, for which the Percent Effect stood at 12.8%. With `CCc1ncncc1C(=O)N1CCCN(Cc2ccc(C)cc2)CC1`, the Percent Effect was -13.6%. As to `CC(NC1(CNC(=O)C(C)(C)C#N)CCOCC1)c1ccccc1` (stereo not drawn), the Percent Effect was -3.7%. With `COc1ccc(CN2C[C@@H]3OCCN(CC4CCCO4)[C@@H]3C2)cc1` (stereo partly drawn), the Percent Effect is 12.8%. Turning to `Cc1cc(C)c(CNC(=O)N2CCN(c3cnccn3)CC2)c(=O)[nH]1`, the Percent Effect turned out to be 9.76%. As for `Cc1nc(CN(Cc2cccs2)C2CCS(=O)(=O)C2)oc1C` (stereo not drawn), the Percent Effect amounted to 23.5%.

As to `CCOc1ccc(S(=O)(=O)NC(=O)CCC2CCCO2)cc1` (stereo not drawn), the Percent Effect worked out at 18.5%.

`CC(C)NC(=O)N1CC[C@@H]2CN(Cc3ccccc3)S(=O)(=O)[C@@H]2CC1`: the Percent Effect was -5.13%.

Take `CN(Cc1ccc(F)cc1)C(=O)CN1CCCC(Cn2cncn2)C1` (stereo not drawn): the Percent Effect came to 3.8%. As to `CNS(=O)(=O)c1ccc(C(=O)N2CCCC(n3cccn3)C2)cc1` (stereo not drawn), the Percent Effect stood at 17.1%. For `Cc1ccc(F)c(-n2nnc(C(=O)O)c2-c2ccncc2)c1`, the Percent Effect is 10.4%.

As to `CN(C)c1ccc(C(=O)NCC2(O)CCOCC2)cc1`, the Percent Effect came to 12.2%.

Turning to `CNS(=O)(=O)CCCN1CCCC1c1cc(C)on1` (stereo not drawn), the Percent Effect was -3.8%.

For `CCN1CC2(CC1=O)CN(Cc1cccs1)CCN(C(=O)C(C)C)C2` (stereo not drawn), the Percent Effect worked out at 11%.

In the next experiment the target is Chromo domain-containing protein 1 (Saccharomyces cerevisiae (strain ATCC 204508 / S288c) (Baker's yeast)) (UniProt P32657). Put plainly: ScCHD-1 Enzyme Inhibition Assay. The settings on record: 30 µM. The arrangement: scale not given: in the data most compounds retested in dose-response had high values. The class given is functional.
Sequence of Chromo domain-containing protein 1 (Saccharomyces cerevisiae (strain ATCC 204508 / S288c) (Baker's yeast)) (P32657 whole entry, the tested form may be a part): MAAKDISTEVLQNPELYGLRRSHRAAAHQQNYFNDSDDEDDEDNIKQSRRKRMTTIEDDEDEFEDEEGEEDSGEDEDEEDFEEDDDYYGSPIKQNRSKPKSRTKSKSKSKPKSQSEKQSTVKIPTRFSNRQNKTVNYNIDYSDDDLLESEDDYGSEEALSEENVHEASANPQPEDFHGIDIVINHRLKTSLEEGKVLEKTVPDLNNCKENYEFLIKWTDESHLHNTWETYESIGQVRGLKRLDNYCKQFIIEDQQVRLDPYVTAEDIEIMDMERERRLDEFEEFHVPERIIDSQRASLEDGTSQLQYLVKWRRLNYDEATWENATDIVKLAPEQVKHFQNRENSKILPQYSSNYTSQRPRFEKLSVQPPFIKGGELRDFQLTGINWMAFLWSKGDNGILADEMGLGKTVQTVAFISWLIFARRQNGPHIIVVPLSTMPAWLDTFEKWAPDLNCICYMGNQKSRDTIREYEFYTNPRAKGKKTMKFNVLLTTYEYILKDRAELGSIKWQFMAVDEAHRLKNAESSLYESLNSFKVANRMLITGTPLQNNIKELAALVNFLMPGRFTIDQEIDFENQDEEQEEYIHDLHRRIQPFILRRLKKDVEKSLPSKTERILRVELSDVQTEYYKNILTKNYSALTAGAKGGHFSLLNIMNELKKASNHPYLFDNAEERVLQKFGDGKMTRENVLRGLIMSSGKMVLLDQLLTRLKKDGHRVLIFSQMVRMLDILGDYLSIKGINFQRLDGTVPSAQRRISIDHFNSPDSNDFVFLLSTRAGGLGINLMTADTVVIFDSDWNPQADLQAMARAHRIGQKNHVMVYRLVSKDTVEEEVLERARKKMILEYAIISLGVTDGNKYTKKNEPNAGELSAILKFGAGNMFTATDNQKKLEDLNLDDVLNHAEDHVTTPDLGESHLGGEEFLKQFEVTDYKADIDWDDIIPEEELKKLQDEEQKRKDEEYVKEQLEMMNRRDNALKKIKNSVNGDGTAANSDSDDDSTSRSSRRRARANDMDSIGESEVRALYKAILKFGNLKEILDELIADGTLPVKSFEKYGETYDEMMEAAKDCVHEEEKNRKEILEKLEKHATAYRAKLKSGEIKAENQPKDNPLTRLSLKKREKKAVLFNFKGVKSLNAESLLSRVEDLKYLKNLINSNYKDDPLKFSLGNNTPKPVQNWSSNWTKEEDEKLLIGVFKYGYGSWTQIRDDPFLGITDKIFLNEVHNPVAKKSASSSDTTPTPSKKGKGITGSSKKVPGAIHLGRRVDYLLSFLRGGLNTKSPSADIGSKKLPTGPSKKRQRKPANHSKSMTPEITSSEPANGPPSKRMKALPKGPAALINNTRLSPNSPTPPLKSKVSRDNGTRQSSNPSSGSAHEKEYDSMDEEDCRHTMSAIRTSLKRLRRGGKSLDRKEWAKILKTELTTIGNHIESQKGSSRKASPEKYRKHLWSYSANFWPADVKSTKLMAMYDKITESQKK
As for `CC(=O)N1CCCC1c1nccc(C)n1` (stereo not drawn), the Percent Effect is -1.52%. Turning to `CN(Cc1nccn1CC(F)(F)F)C(=O)c1cccc(C#N)c1`, the Percent Effect was found to be 13.6%.

With `COc1ccc(-c2noc(CNC(C)Cn3cccn3)n2)c(OC)c1` (stereo not drawn), the Percent Effect was -11.8%.

For `NCC(=O)N1CCCC(c2cncc(Nc3ncccn3)n2)C1` (stereo not drawn), the Percent Effect came to 2.63%. For `O=C(Cc1ccccc1)N1CCC2(CC(=O)N(c3ccsc3)C2)C1` (stereo not drawn), the Percent Effect was -3.9%. On the same count and under the same terms, the result for `CCCSCC(=O)NS(=O)(=O)c1ccc2c(c1)OCCO2` reads -4.12%. Consider `O=C(NC1CC1)[C@H]1C[C@@H]2CCN(CCc3ccccc3)C[C@H]2O1`, for which the Percent Effect is -2.58%. Still for that read-out and setting: the result for `OC1CCCN(Cc2c(-c3ccco3)[nH]c3ncccc23)C1` (stereo not drawn) reads -18.1%; that for `Cn1cccc1C1CCCN1C(=O)NCCCn1cccn1` (stereo not drawn), -1.47%; that for `O=C(NC1(c2nnn(CCO)n2)CCCC1)c1ccccc1`, -4.4%. With `O=C(Cc1ccccc1)N1CCC2(CC(=O)N(c3cccc(F)c3)C2)C1` (stereo not drawn), the Percent Effect was determined as 2.85%. Turning to `c1cncc(C2COC3(CCN(CC4CC4)CC3)C2)c1` (stereo not drawn), the Percent Effect was -3.69%. As to `Cc1nc(C2CCCN(C(=O)c3ccc(OCC4CC4)cc3)C2)no1` (stereo not drawn), the Percent Effect was -8.85%. On to `Cc1ncsc1C(=O)NC1CCN(CCC(N)=O)CC1`, for which the Percent Effect is -1.54%. Regarding `CCn1cc(N)c(C(=O)NCc2cnn(C)c2)n1`, the Percent Effect came out at 1.02%. As to `O=C(NCCNc1ccc(C(F)(F)F)cn1)c1ccc(Br)cc1F`, the Percent Effect is -26.3%.

As to `CCc1ccc(C(=O)N2CCCC(c3noc(CC)n3)C2)o1` (stereo not drawn), the Percent Effect is -10.5%.

`CN(c1ccc(C(=O)NCCCN2CCOCC2)c(Cl)c1)S(C)(=O)=O`: the Percent Effect is -6.36%. For `CCN1CCCC1CN(CCN(C)C)S(=O)(=O)c1ccc(C#N)cc1` (stereo not drawn), the Percent Effect is -5.33%.

With `CN(C)C(C)(C)CNC(=O)C(C)(C)c1ccccc1F`, the Percent Effect stood at 105%.

As to `Cc1cccc(CCC(=O)N2CCOCC2c2c(C)n[nH]c2C)c1` (stereo not drawn), the Percent Effect was -2.99%. On the same count and under the same terms, the result for `COc1ccc(NC(=O)c2ccc[nH]2)c(N2CCN(C(C)=O)CC2)n1` reads -6.01%. For `CS(=O)(=O)NCC1CCCN(C(=O)Nc2ccccc2Cl)C1` (stereo not drawn), the Percent Effect was -7.52%. Consider `O=c1cc2c(nn1CN1CCOCC1)CCC2`, for which the Percent Effect is -8.17%. For `CN(C)C(CNC(=O)c1cccc(-n2cnnn2)c1)c1ccccc1Cl` (stereo not drawn), the Percent Effect was -3.4%. As to `COc1cccc2c1ccn2CCNC(=O)C(C)C`, the Percent Effect is -3.78%. Consider `CCc1ncncc1C(=O)N1CCCN(Cc2ccc(C)cc2)CC1`, for which the Percent Effect was 6.06%. For `CC(NC1(CNC(=O)C(C)(C)C#N)CCOCC1)c1ccccc1` (stereo not drawn), the Percent Effect was -3.14%. Take `COc1ccc(CN2C[C@@H]3OCCN(CC4CCCO4)[C@@H]3C2)cc1` (stereo partly drawn): the Percent Effect was found to be 5.65%. With `Cc1cc(C)c(CNC(=O)N2CCN(c3cnccn3)CC2)c(=O)[nH]1`, the Percent Effect was -9.64%.

Consider `Cc1nc(CN(Cc2cccs2)C2CCS(=O)(=O)C2)oc1C` (stereo not drawn), for which the Percent Effect was found to be 1.43%. For `CCOc1ccc(S(=O)(=O)NC(=O)CCC2CCCO2)cc1` (stereo not drawn), the Percent Effect was -9.06%. As to `CC(C)NC(=O)N1CC[C@@H]2CN(Cc3ccccc3)S(=O)(=O)[C@@H]2CC1`, the Percent Effect is -1.09%. With `CN(Cc1ccc(F)cc1)C(=O)CN1CCCC(Cn2cncn2)C1` (stereo not drawn), the Percent Effect is -2.65%.

Regarding `CNS(=O)(=O)c1ccc(C(=O)N2CCCC(n3cccn3)C2)cc1` (stereo not drawn), the Percent Effect was -14.7%.

Regarding `Cc1ccc(F)c(-n2nnc(C(=O)O)c2-c2ccncc2)c1`, the Percent Effect is -1.85%.

Take `CN(C)c1ccc(C(=O)NCC2(O)CCOCC2)cc1`: the Percent Effect was -5.31%. In the case of `CNS(=O)(=O)CCCN1CCCC1c1cc(C)on1` (stereo not drawn), the Percent Effect turned out to be 0.192%. In the case of `CCN1CC2(CC1=O)CN(Cc1cccs1)CCN(C(=O)C(C)C)C2` (stereo not drawn), the Percent Effect turned out to be 4.59%.

Source of the values: ChEMBL document CHEMBL3988442, “University of Dundee, Small-Polar-MMV Screening Library” (2021).
